28 compounds from ChEMBL document CHEMBL1157539, “Thousands of chemical starting points for antimalarial lead identification” (Nature, 2010) can be followed below.

What all share (type): functional
Test [1] concerns Plasmodium falciparum. Description: GSK_TCMDC: Inhibition of Plasmodium falciparum 3D7 in whole red blood cells, using parasite LDH activity as an index of growth. Test compounds present at 2uM.
Test [2] concerns Plasmodium falciparum. Description: GSK_TCMDC: Inhibition of Plasmodium falciparum Dd2 in whole red blood cells, using parasite LDH activity as an index of growth. Test compounds present at 2uM.
Test [3] has as its system HepG2. Kind of test: GSK_TCMDC: Percent inhibition of human HepG2 cell line. Test compounds present at 10uM.

Turning to `OCC(c1ccccc1)n1c(COc2ccc(Cl)cc2)nc2c(OCCCN3CCCCC3)cccc21` (centres undefined), the results for the Inhibition in test [1], in test [2] and in test [3] were 90%, 68% and 6%, respectively.
The matching figures for `Cc1cc(F)ccc1Nc1nc(N(C)c2ccccc2)c2cc(OCCCN(C)C)ccc2n1`: 100%, 49% and 31%.
The matching figures for `C[C@H](Cc1ccc(C[C@@H](C)NC[C@H](O)c2cccc(Cl)c2)cc1)NC[C@H](O)COc1ccccc1.Cl`: 96%, 60% and 99%.
Turning to `CCNc1cc(C(=O)N[C@@H](Cc2ccccc2Cl)[C@H](O)CNC2CCCCC2)cc(N2CCCCS2(=O)=O)c1.Cl`, the results for the Inhibition in test [1], in test [2] and in test [3] were 99%, 97% and 6%, respectively.
`COc1cncc(/C=C/c2cncc(C(=O)NCCc3ccc(Cl)cc3Cl)c2)c1`: the Inhibition in test [1] stood at 99%; in test [2], 49%; in test [3] it was 0%.
The corresponding values for `Cc1cccc2nc(-c3ccc(-c4ccc(NC(=O)Nc5cccc(C#N)c5)cc4)cc3)[nH]c12` are 100%, 100% and 28%.
As for `Cc1ccc(C2(CN3CCC(NC(=O)c4n[nH]cc4Cl)CC3)CCCCC2)cc1`, the values for the Inhibition in test [1], in test [2] and in test [3] were 97%, 96% and 0%, respectively.
The matching figures for `COc1ccc2nc(-c3ccc(C(=O)NCCCN4CCN(c5cc(Cl)ccc5OC)CC4)cc3OC)[nH]c2c1`: 100%, 24% and 0%.
The corresponding values for `Cc1cccc2nc(-c3ccc(-c4ccc(CNCc5cccc(N)c5)cc4)s3)[nH]c12.O=C(O)C(F)(F)F` are 100%, 78% and 10%.
The matching figures for `O=C(NC1CCCCN(Cc2ccccc2O)C1)c1ccc(-c2ccccc2)cc1.O=C(O)C(F)(F)F` (centres undefined): 97%, 61% and 21%.
In the case of `Cc1ccccc1OCC(O)CNC1CCC(NCC(O)COc2ccccc2C)CC1` (centres undefined), the Inhibition in test [1] was found to be 98%; in test [2], 24%; in test [3], 96%.
In the case of `O=C(Nc1ccc(OC2CCN(Cc3ccc(F)cc3)CC2)c(Cl)c1)c1ccc(F)cc1.O=C(O)C(F)(F)F`, the Inhibition in test [1] worked out at 97%; in test [2], 95%; in test [3], 37%.
The corresponding values for `O=C(Nc1cccc(CN2CCCN(Cc3ncc[nH]3)CC2)c1)c1cc2ccccc2s1.O=C(O)C(F)(F)F` are 99%, 35% and 22%.
The corresponding values for `COc1cc2c(cc1OCCN1CCC(N3CCCCC3)CC1)N(C(=O)/C=C/c1ccccc1OC(F)(F)F)CC2.Cl` are 100%, 93% and 64%.
The matching figures for `COc1cc(Cc2cnc(N)nc2N)cc(OC(C)C)c1OC`: 91%, 15% and 10%.
As for `CN(C)c1ccc(/N=C2/N/C(=N/c3ccc(N(C)C)cc3)c3ccccc32)cc1`, the Inhibition in test [1] stood at 93%; in test [2], 20%; in test [3], 23%.
For `CCOc1cc(C(=O)NC2CC(C)(C)NC(C)(C)C2)ccc1-c1cc2cc(Cl)c(Cl)cc2[nH]1`, the Inhibition in test [1] came to 100%; in test [2] it was 46%; in test [3] it was 37%.
In the case of `NCCCCNc1cc(-c2ccnc(Nc3cccc(Cl)c3)n2)ccn1`, the Inhibition in test [1] was 94%; in test [2] it was 91%; in test [3], 46%.
The corresponding values for `O=C(O)C(F)(F)F.O=c1ccc2ccc(F)c3c2n1CC3CN1CCC(NCc2cccc(-c3cccs3)c2)CC1` (centres undefined) are 100%, 75% and 17%.
In the case of `Cc1cc(C)c(NC(=O)N2CCCN(CCCCCNC(=O)/C=C/c3ccc(Cl)c(Cl)c3)CC2)c(C)c1`, the Inhibition is given as 91% in test [1], 0% in test [2] and 12% in test [3].
For the compound `CN(C)Cc1ccc2cc(NC(=O)c3ccc(-c4ccc(Cl)cc4)cc3)ccc2c1`, the results for the Inhibition in test [1], in test [2] and in test [3] were 92%, 22% and 21%, respectively.
The corresponding values for `COc1cc(NC(=O)N2CCc3ccc(OCCN4CCCCC4)cc32)cc(C(F)(F)F)c1.O=C(O)C(F)(F)F` are 100%, 93% and 9%.
With `COc1ccc2ncc(F)c(CCN3CC(O)C(CNCc4ccc5c(n4)NC(=O)CS5)C3)c2c1.Cl` (centres undefined), the Inhibition is 92% in test [1], 34% in test [2] and 0% in test [3].
`COc1ccc(NC(=O)[C@H](Cc2ccccc2)Nc2cc(C)nc(NCCc3cccs3)n2)cc1.O=C(O)C(F)(F)F`: the figures for the Inhibition in test [1], in test [2] and in test [3] were 100%, 83% and 12%, respectively.
Turning to `Cc1c(C)n(C2CCCCC2)c2ncnc(OC3CCN(CC(=O)N4CCCC4)CC3)c12`, the Inhibition in test [1] was determined as 95%; in test [2], 59%; in test [3], 31%.
The corresponding values for `COc1cc(-c2cc(-c3ccc(OCCN(C)C)cc3)[nH]c2-c2ccncc2)ccc1Cl.Cl` are 100%, 100% and 28%.
The corresponding values for `COc1cc(NC(=O)Nc2ccc([N+](=O)[O-])cc2OC)c(OC)cc1Cl` are 87%, 6% and 38%.
The matching figures for `O=C(O)C(F)(F)F.c1cc(CNCC2CCN(CC3CCCCC3)CC2)cc(-n2ccnc2)c1`: 100%, 99% and 18%.

By Inhibition is commonly meant the relative decrease from the control value, in per cent. Low values mean a weak effect, high ones a strong effect.
